Source: PubChem BioAssay
A number with no mark means an inactive call. No rule for the calls is given here.

Target: Pantothenate synthetase (Mycobacterium tuberculosis (strain ATCC 25618 / H37Rv)) (UniProt P9WIL5)
Assay: Recombinant Mtb pantothenate synthetase (PanC) inhibitors, coupled enzyme, confirmatory (AID 375);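 also: 0% = full reaction with vehicle and 100% = no enzyme background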
Conditions: coupled enzyme assay; at 10 µM, active compounds read high

Pantothenate synthetase (Mycobacterium tuberculosis (strain ATCC 25618 / H37Rv)), sequence (P9WIL5 whole entry, looked up): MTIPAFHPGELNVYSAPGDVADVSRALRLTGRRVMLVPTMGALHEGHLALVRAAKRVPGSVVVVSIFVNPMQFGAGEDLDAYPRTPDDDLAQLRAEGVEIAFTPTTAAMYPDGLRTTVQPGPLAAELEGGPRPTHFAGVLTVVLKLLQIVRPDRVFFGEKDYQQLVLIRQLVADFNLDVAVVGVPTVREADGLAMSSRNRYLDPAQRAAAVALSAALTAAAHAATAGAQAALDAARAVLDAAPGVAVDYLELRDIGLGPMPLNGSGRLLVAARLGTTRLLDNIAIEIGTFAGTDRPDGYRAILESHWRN

Compound	inhibition [%]
COc1cccc(-n2nnnc2SCC(=O)NCc2ccco2)c1	0
Cc1cccc(NC(=O)c2cc3n(n2)C(C(F)(F)F)CC(c2ccc4c(c2)OCO4)N3)c1 (centres undefined)	4
Cc1onc(-c2c(Cl)cccc2Cl)c1C(=O)N1CCc2ccccc21	0
Cc1noc(C)c1COc1cccc(C(=O)Nc2ccc(C#N)cc2)c1	0
COc1ccc2cnn(-c3ccccc3C)c(=O)c2c1OC	3
O=C(CCOc1ccccc1)NCc1ccccc1	0
CCCCN1C(=O)C2C(C(=O)Nc3cccc(OC)c3)C3C=CC2(O3)C1C(=O)NC1CCCCC1C (centres undefined)	0
CCc1nccn1S(=O)(=O)c1ccc2ccc(C)cc2c1	3
COC(=O)c1sc(S(=O)(=O)N2CCN(c3ccccc3)CC2)c(C(=O)OC)c1C	10
O=C(O)c1ccc(CSc2ncn[nH]2)cc1	1
Cc1nc2ccc(S(=O)(=O)NCC(=O)N(C)Cc3ccco3)cc2s1	0
COc1ccccc1N1CCN(C(=O)C2CCCO2)CC1 (centres undefined)	0
Cc1nn(-c2ccccc2)c2c1C(c1c(C)[nH]c(C#N)c1C)C(C#N)=C(N)O2 (centres undefined)	1
CCN(CCNC(=O)C1CCN(S(=O)(=O)CC)CC1)c1ccccc1	2
COc1cccc(C2=Nn3c(nnc3-c3ccccc3O)SC2)c1	1
O=c1c2cn[nH]c2nc(SCc2ccc3c(c2)OCCO3)n1-c1ccccc1	3
O=C(CCS(=O)(=O)c1cccc2nsnc12)N1CCN(Cc2ccc3c(c2)OCO3)CC1	0
Cc1c[nH]c2cccc(OCC(O)CNC(C)(C)C)c12 (centres undefined)	0
COc1cccc(-c2nnc(SCC(N)=O)n2-c2ccc(Cl)cc2)c1	0
CC1=C(n2nnc3ccccc32)C(c2ccccc2)C(C#N)=C(N)O1 (centres undefined)	5

Compound	inhibition [%]
Cc1sc2nc(SCC(=O)NCc3ccco3)n(CCc3ccccc3)c(=O)c2c1C	0
Cc1nc2c(C(=O)O)cnn2c(C)c1Cc1ccccc1F	0
CCOC(=O)c1[nH]c(C)c(C(=O)Nc2ccc(C)c(Cl)c2)c1C	9
O=C1CSC(=Nc2ccc(O)cc2)N1c1ccc(O)cc1	0
O=C(Cn1nc(Cc2ccncc2)c2ccccc2c1=O)N1CCc2ccccc2C1	0
CC(=O)C1=C(C)NC(=O)NC1c1cccc(O)c1 (centres undefined)	8
CN1C(=O)CCC1(O)c1ccccc1 (centres undefined)	0
C=CCn1c2ccccc2c2nnc(SCC(=O)NC(C(=O)OC)C(C)C)nc21 (centres undefined)	4
Cc1ccc(C2CC(c3cccc(Br)c3)Nc3nnnn32)cc1 (centres undefined)	1
Cc1ncc(CSc2nc3ccccc3[nH]2)c(N)n1	5
Cc1ccnc(NC(=O)C2CCCN(S(=O)(=O)c3cnc[nH]3)C2)c1 (centres undefined)	0
Nc1nc2n(n1)C(c1cccc(Br)c1)CC(c1ccc(F)cc1)N2 (centres undefined)	0
COc1cc(C2C(C#N)=C(C)NC3=C2C(=O)CC(C)(C)C3)ccc1O (centres undefined)	0
COc1cc(CC(=O)Oc2ccc3c(c2)OCO3)cc(OC)c1OC	0
CC(=O)Nc1ccc(S(=O)(=O)n2cnc(C)c2)cc1	3
NC(=O)CSCc1ccc(Br)cc1	0
COc1ccc(C(=O)N2CCN(c3nc4cc(C)ccc4cc3C#N)CC2)c(OC)c1	0
COc1ccccc1OCC(=O)N1CCNC1=O	0
COc1ccc(-n2c(SCC(N)=O)nc3sc4c(c3c2=O)CCN(C)C4)cc1	0
